Consider eight compounds from PubChem BioAssay (Tox21).

A short description of test [1]: Nuclear factor erythroid 2-related factor 2/antioxidant responsive element (Nrf2/ARE) small molecule agonists: qHTS cell viability counter screen in human keratinocytes (AID 1919968; active means well fitted curve in the direction sought with a large enough effect in the repeat runs; an effect the other way counts as inactive or inconclusive; further: nearly all actives have a fitted effect of over 55% in size). The method in brief:
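Measured as CellTiter-Fluor fluorescence, this readout tracks cytotoxicity in the same wells as the ARE-luciferase screen. HaCaT reporter cells (1,500/well) received compounds after a 5 h pre-incubation and were exposed for 23 h.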
(In general: Quantitative high-throughput screening tests each substance at several concentrations.)

Test [2] in a line: Nuclear factor erythroid 2-related factor 2/antioxidant responsive element (Nrf2/ARE) small molecule agonists: luciferase reporter gene qHTS assay in human keratinocytes (AID 1919969). Further: nearly all actives have a fitted effect of over 35% in size. Further: potency means the concentration at half of the fitted maximal effect. For orientation: In a reporter assay the amount or activity of a reporter protein is the signal.
Test [3] concerns the target Gonadotropin-releasing hormone receptor (Homo sapiens) (UniProt P30968). Nature of the test: Human gonadotropin-releasing hormone receptor (GnRHR) small molecule agonists, calcium flux assay in GnRHR-HEK293 cells (AID 1920063). Further: nearly all actives have a fitted effect of over 35% in size. The method in brief:
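Fluorescence kinetics (480 nm excitation, 540 nm emission; 3 min, 1 s steps) report calcium mobilisation in human GnRHR-HEK293 cells in agonist mode. Dye incubation: 1 h, 37 C.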
(In general: Calcium flux is commonly read through the fluorescence of an indicator in the cells.)

In test [4] the target is KiSS-1 receptor (Homo sapiens) (UniProt Q969F8). Nature of the test: Human kisspeptin (KISS1R) small molecule agonists, calcium flux assay in KISS1R-HEK293 cells (AID 1920064; active means well fitted curve in the direction sought with a large enough effect in the repeat runs; an effect the other way counts as inactive or inconclusive). The method in brief:
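Measures KISS1R agonism through calcium-sensitive dye fluorescence in stably transfected HEK293 cells, read for 3 min after pin-tool compound delivery; 15-point titrations in triplicate.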

A short description of test [5]: G protein-coupled receptor (GPCR) small molecule agonists, calcium flux assay: HEK293 wild type cell line counter screen (AID 1920065). The method in brief:
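Readout: fluorescence at 480 nm excitation/540 nm emission, sampled at 1 s intervals for 3 min. Cells had been cultured 18 h, then dye-loaded 1 h at 37 C before compound or ATP addition.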

Test [6] in a line: p53 small molecule agonists, cell-based qHTS assay with human liver microsomes (AID 1963577).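 Further: p53 response element beta-lactamase reporter cells with liver microsomes plus NADPH.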 Summed up:
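Metabolically competent format: test substances, human liver microsomes and NADPH (both 0.5 mg/mL final) incubated with p53RE-bla cells 16 h at 37 C. Beta-lactamase reporter signal then quantified by fluorescence.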

Test [7] can be described thus: p53 small molecule agonists, cell-based qHTS assay with human liver microsomes: qHTS cell viability counter screen (AID 1963579). Further: nearly all actives have a fitted effect of over 45% in size. Summed up: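 Tox21 library compounds, delivered from DMSO stocks, were tested on p53RE-bla cells together with 0.5 mg/mL human liver microsomes and 0.5 mg/mL NADPH (final) over 16 h at 37 C; CellTiter-Glo luminescence served as the cytotoxicity measure.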

The nature of test [8]: p53 small molecule agonists, cell-based qHTS assay with rat liver microsomes: qHTS cell viability counter screen (AID 1963580). Further: nearly all actives have a fitted effect of over 45% in size. Summed up: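 Intracellular ATP, by CellTiter-Glo luminescence, defines viability. HCT-116 p53RE-bla cells, 4,000 per well, were compound-treated in the presence of rat liver microsomes and NADPH for 16 h at 37 C.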
Test [9] is described as follows: p53 small molecule agonists, cell-based qHTS assay: qHTS cell viability counter screen (AID 1963581). Further: nearly all actives have a fitted effect of over 45% in size. The method in brief:
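In the same plates used for the p53 bla reporter, HCT-116 cells given compounds for 16 h at 37 C received CellTiter-Glo; luminescence was recorded 30 min later at room temperature.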

The nature of test [10]: p53 small molecule agonists, cell-based qHTS assay (AID 1963582; active means well fitted activation curve with a large enough effect in the signal ratio in the repeat runs, not every such curve was filed as active; the % refers to the signal ratio). Summed up: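 Compounds are pin-transferred in DMSO onto p53RE-bla cells and incubated 16 h at 37 C. The B/G FRET beta-lactamase substrate is then applied for 2 h at RT and fluorescence recorded.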
Test [11] has as its target 5-hydroxytryptamine receptor 2A (Homo sapiens) (UniProt P28223). Nature of the test: 5-hydroxytryptamine receptor 2A (HTR2A) small molecule agonists, cell-based qHTS assay (AID 1963587). Further: nearly all actives have a fitted effect of over 30% in size. Summed up: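 Kinetic calcium-flux fluorescence (2 min, 1 sec intervals) after compound addition in agonist mode. HTR2A-CHO cells were cultured 18 h, then dye-loaded 1 h at 37 C.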
For test [12], the target named is Muscarinic acetylcholine receptor M1 (Homo sapiens) (UniProt P11229). Briefly: Cholinergic receptor muscarinic 1 (CHRM1) small molecule antagonists, cell-based qHTS assay (AID 1963588). Further: nearly all actives have a fitted effect of over 40% in size. Summed up: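 CHRM1-CHO calcium-flux assay, antagonist mode. Cells were seeded 18 h, dye-loaded 1 h at 37 C and given compound for 5 min at RT, then acetylcholine was added at 50nM. FDSS fluorescence was read 3 min; 15 concentrations, three runs.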
Muscarinic acetylcholine receptor M1 (Homo sapiens), sequence (P11229 whole entry, looked up): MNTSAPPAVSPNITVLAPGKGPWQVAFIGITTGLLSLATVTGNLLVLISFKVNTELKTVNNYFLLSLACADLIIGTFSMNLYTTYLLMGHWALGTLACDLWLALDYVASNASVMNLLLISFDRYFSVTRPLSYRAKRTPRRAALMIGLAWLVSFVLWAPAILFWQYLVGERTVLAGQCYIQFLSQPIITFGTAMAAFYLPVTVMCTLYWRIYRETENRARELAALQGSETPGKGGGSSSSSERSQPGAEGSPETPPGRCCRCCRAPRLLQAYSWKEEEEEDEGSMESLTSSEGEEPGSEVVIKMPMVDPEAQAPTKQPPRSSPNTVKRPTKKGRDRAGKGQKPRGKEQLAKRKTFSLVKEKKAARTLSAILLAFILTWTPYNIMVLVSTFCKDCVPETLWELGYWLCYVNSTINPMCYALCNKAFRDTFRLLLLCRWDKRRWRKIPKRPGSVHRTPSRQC

Test [13] shares this target. Briefly: Cholinergic receptor muscarinic 1 (CHRM1) small molecule agonists, cell-based qHTS assay (AID 1963589). Further: nearly all actives have a fitted effect of over 35% in size. The method in brief:
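Each compound was tested at 15 concentrations across three independent runs on dye-loaded CHO cells stably expressing human CHRM1, reading intracellular calcium fluorescence kinetically at 1 sec intervals.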

Test [14] can be described thus: cAMP Responsive Elements (CRE) small molecule agonists, cell-based qHTS assay (AID 1963590). The method in brief: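 Cell line: CRE-bla HEK 293T; medium DMEM/10% dialyzed FBS/0.1 mM NEAA/1 mM pyruvate/25 mM HEPES; 3 h compound exposure; beta-lactamase FRET readout after 2 h substrate loading at RT.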
Test [15] in a line: cAMP Responsive Elements (CRE) small molecule antagonists, cell-based qHTS assay (AID 1963591; active means well fitted inhibition curve with a large enough effect in the signal ratio in the repeat runs, not every such curve was filed as active; the % refers to the signal ratio). Summed up:
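Inhibition of NKH477-driven (0.25 uM final) CRE-beta-lactamase signal in HEK293T cells, 3 h compound exposure at 37 °C, detected by FRET substrate fluorescence.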

The target in test [16] is Beta-2 adrenergic receptor (Homo sapiens) (UniProt P07550). Briefly: Adrenergic beta2 receptor (ADRB2) small molecule antagonists, cell-based qHTS assay (AID 1963592). Further: series mostly up to about 92 µM; nearly all actives have a fitted effect of over 50% in size. The method in brief:
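Cells (CHO, stable ADRB2 overexpression) incubated 18-20hr at 37C; compounds added from DMSO; agonist mix (1nM isoproterenol, 100uM IBMX, 25uM Ro-20-1724) added; 0.5hr RT; d2-cAMP and anti-cAMP-cryptate added; 1hr RT; 665/615 nm read.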

Test [17] deals with D(2) dopamine receptor (Homo sapiens) (UniProt P14416). Briefly: Dopamine D2 receptor (DRD2) small molecule agonists, cell-based qHTS assay (AID 1963594). Further: nearly all actives have a fitted effect of over 35% in size. Further: potency means the concentration at half of the fitted maximal effect. The method in brief: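 cAMP accumulation in DRD2-HEK293 cells measured by HTRF after 1 h detection; compounds added 10 min before NKH477 (200nM […]) forskolin-analogue stimulation, 30 min at room temperature, with Ro20-1724 present at 0.1 mM final.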
D(2) dopamine receptor (Homo sapiens), sequence (P14416 whole entry, looked up): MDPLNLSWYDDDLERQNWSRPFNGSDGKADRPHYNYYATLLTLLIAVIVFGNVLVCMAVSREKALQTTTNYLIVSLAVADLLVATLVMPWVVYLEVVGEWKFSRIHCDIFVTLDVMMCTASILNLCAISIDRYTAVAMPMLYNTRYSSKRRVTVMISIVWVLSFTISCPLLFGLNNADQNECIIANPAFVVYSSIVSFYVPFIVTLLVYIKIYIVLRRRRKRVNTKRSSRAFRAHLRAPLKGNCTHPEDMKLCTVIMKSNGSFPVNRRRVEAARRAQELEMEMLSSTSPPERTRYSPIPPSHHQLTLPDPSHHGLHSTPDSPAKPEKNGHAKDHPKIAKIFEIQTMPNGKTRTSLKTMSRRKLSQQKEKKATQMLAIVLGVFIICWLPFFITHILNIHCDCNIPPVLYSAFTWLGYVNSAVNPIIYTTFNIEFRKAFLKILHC

For test [18] the target is unchanged. Nature of the test: Dopamine D2 receptor (DRD2) small molecule antagonists, cell-based qHTS assay (AID 1963595; active means well fitted inhibition curve with a large enough effect in the signal ratio in the repeat runs, with a control signal flat; the % refers to the signal ratio; further: potency means the concentration at half of the fitted maximal effect). Summed up:
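Antagonist mode in DRD2-HEK293 cells: after compound addition with 0.1 mM Ro20-1724, cells received quinpirole (12 nM) and NKH477 (200 nM) for 30 min at room temperature; HTRF cAMP read after 1 h detection.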

A short description of test [19]: p53 small molecule agonists, cell-based qHTS assay with rat liver microsomes (AID 1963578). The method in brief:
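Each plate received p53RE-bla cells, then compound, then rat liver microsomes and NADPH (both 0.5 mg/mL final). Plates were held 16 h at 37 C, and beta-lactamase activity was detected with LiveBLAzer over 2 h.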

The target in test [20] is 5-hydroxytryptamine receptor 2A (Homo sapiens) (UniProt P28223). Nature of the test: 5-hydroxytryptamine receptor 2A (HTR2A) small molecule antagonists, cell-based qHTS assay (AID 1963586). Further: nearly all actives have a fitted effect of over 45% in size. The method in brief:
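Antagonist-mode intracellular calcium assay: DOI (4 nM) added after 5 min compound pre-incubation at room temperature to dye-loaded HTR2A-CHO cells. Fluorescence followed for 3 min, sampled every second.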

A number with no mark means an inactive call. Results filed as inconclusive are left out. Active and inactive are the calls of the source. Unless noted, the call rests on the fitted dose curve.
On the % scale 0 is the no-effect control and ±100 the full control effect.

5-hydroxytryptamine receptor 2A (Homo sapiens), sequence (P28223 whole entry, looked up): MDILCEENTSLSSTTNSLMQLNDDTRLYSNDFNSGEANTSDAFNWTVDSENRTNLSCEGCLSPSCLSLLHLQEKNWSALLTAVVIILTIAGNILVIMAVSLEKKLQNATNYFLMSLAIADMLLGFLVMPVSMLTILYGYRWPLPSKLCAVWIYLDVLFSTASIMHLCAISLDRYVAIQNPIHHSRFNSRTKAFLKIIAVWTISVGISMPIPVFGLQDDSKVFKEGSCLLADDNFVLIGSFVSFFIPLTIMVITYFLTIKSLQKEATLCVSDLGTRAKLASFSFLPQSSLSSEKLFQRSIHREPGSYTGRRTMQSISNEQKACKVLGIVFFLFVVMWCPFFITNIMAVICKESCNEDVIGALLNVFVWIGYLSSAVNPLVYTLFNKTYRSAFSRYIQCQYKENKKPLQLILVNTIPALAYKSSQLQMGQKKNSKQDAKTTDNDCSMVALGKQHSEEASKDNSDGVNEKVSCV
Beta-2 adrenergic receptor (Homo sapiens), sequence (P07550 whole entry, looked up): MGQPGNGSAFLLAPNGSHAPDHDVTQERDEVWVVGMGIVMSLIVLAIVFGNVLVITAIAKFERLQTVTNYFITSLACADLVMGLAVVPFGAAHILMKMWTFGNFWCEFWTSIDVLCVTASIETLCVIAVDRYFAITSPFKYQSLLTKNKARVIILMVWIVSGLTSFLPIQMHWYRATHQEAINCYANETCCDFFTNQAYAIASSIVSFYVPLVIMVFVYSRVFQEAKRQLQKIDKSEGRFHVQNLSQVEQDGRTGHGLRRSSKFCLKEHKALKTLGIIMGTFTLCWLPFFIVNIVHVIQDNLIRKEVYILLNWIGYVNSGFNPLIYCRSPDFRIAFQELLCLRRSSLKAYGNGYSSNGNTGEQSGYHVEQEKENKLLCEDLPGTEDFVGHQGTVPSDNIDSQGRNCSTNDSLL
Gonadotropin-releasing hormone receptor (Homo sapiens), sequence (P30968 whole entry, looked up): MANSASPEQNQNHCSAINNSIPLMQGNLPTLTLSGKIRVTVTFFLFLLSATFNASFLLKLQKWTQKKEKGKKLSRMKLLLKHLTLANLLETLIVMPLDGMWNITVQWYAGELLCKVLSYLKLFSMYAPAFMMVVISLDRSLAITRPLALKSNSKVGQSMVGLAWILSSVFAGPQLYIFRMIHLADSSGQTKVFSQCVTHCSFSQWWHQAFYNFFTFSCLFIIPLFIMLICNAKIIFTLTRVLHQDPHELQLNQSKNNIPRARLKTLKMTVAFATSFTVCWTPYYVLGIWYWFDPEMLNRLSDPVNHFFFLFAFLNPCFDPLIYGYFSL
KiSS-1 receptor (Homo sapiens), sequence (Q969F8 whole entry, looked up): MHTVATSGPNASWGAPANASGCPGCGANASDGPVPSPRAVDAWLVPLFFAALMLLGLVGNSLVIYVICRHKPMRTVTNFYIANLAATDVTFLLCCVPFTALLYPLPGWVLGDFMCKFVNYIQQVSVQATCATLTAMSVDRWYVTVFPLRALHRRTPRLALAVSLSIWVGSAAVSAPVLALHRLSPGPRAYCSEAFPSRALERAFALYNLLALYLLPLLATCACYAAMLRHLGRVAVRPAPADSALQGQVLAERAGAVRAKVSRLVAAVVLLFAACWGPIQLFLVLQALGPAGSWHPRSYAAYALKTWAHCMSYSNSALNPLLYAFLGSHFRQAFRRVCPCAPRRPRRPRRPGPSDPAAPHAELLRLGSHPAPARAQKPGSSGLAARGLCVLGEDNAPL

Consider `CC12CCCC=C1C(=O)OC2=O` (stereo not given), for which the Potency result in test [1], in test [2], in [3], in test [6], in test [7] and in test [8] was “inactive” each time. The Potency result in test [9], in [10], in [11], in [12], in [13] and in test [14] was “inactive” in each case. For the same compound, the Potency entry in test [15], in test [16], in test [17] and in [18] was “inactive” each time. The result in test [4] and in test [5] was inactive.
With `C/C=C/C(=O)CC`, in test [1], the activity change, negative = cytotoxicity is -0.853% [at 19 µM]. Besides, the Potency in test [2] is 10.5 µM (active). Also, the activity change in [3] was 1.75% [at 11.8 µM, stronger effect = higher value]. The activation in test [4] was -0.292% [at 15.8 µM]; in test [5], 0.719% [at 11.8 µM]; in test [6], -15.9% [at 13.5 µM]; in test [19], -0.406% [at 13.6 µM]; in test [10], -2.81% [at 13.5 µM]; in test [11], -1.41% [at 15.9 µM]. The activation in test [13] is 0.129% [at 15.8 µM]; in test [14], -0.284% [at 19 µM]. Further, the activity, negative = inhibition in test [20] is 10.6% [at 12.7 µM]. Moreover, the activity change, negative = inhibition in [18] was 0.284% [at 18.9 µM].
For the compound `O=c1cc(-c2ccccc2)oc2ccc3ccccc3c12`, the Potency result in test [1], in test [3], in test [6], in [19], in [10] and in test [17] was “inactive” in each case. The Potency result in [18] is “inactive”. Moreover, the Potency in test [2] is 0.486 µM (active). The result in [4] and in [5] was inactive.
`c1cc2c3c(c1)ccc1cccc(c13)C2`: the Potency entry in [1], in [2], in [3], in test [6], in [7] and in test [8] was “inactive” in each case. The Potency result in test [9], in [10], in [20], in test [11], in test [12] and in [13] was “inactive” throughout. For the same compound, the Potency result in [16], in [17] and in test [18] was “inactive” throughout. Besides, the outcome in test [4] and in [5] was inactive.
Consider `OCCCCC(O)CO` (stereo not given), for which the Potency entry in test [1], in test [2], in test [3], in test [6], in test [7] and in test [8] was “inactive” throughout. Moreover, the Potency entry in test [9], in test [10], in test [20], in test [11], in test [12] and in test [13] was “inactive” each time. The Potency entry in test [14], in [16], in [17] and in [18] was “inactive” in each case. Also, the outcome in test [4] and in [5] was inactive.
As for `CC(CCc1ccc(O)cc1)NCCc1ccc(O)c(O)c1` (stereo not given), the Potency entry in test [1], in test [2], in test [3], in [6], in test [19] and in [8] was “inactive” each time. For the same compound, the Potency entry in [15] and in test [16] was “inactive” each time. Besides, the result in [4] and in test [5] was inactive. The Potency in test [17] is 0.0779 µM (active); in test [18], 10.6 µM (active).
`CC(=O)CC(c1ccc([N+](=O)[O-])cc1)c1c(O)c2ccccc2oc1=O` (stereo not given): the Potency result in test [1], in test [2], in [3], in test [6], in test [7] and in [8] was “inactive” each time. Also, the Potency entry in [9], in test [10], in test [20], in test [11], in test [12] and in [13] was “inactive” throughout. The Potency result in [15] and in test [17] was “inactive” throughout. Besides, the outcome in [4] and in test [5] was inactive.
As to `O=C(O)C(Cc1cc(I)c(O)c(I)c1)c1ccccc1` (stereo not given), the Potency result in test [1], in test [2], in [3], in test [6], in test [7] and in test [8] was “inactive” each time. In addition, the Potency entry in [9], in test [10], in test [20], in [12], in test [13] and in [15] was “inactive” each time. Also, the Potency result in test [16] and in [17] was “inactive” throughout. Moreover, the result in test [4] and in test [5] was inactive.
